From PubChem BioAssay (NCATS)
Values joined by “and” are separate entries in the source; they are usually repeats but may differ in a detail not shown here. Equal values may be shown once. Unmarked numbers belong to inactive results. Results filed as inconclusive are left out. A call without a number means that no potency is given here. Active and inactive are the calls of the source. Unless noted, calls come from the whole dose curve; as a rule, active = well fitted curve in the direction sought with a large enough effect; inconclusive = small, poorly fitted or top-dose-only effect, or another doubt; inactive = no such curve, though single readings can be large; an effect the other way counts as inactive or inconclusive.

How the values were obtained:
[1] = Cell Viability - Mesenchymal (AID 546);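 note: cells exposed to compound for 40 hours before reading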
Outline: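 CellTiter-Glo luminescence (intracellular ATP, 20 min room temperature) after 40 hr compound exposure at 37 °C of 1000 glomerulus-derived human kidney mesenchymal cells/well; AC50 values obtained by fitting qHTS concentration-response data to the Hill equation.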

[2] = Cellular Toxicity (caspase-3) HepG2 (AID 654);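 note: cells exposed to compound for 16 hours before reading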
Outline: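 Caspase 3/7 activation is measured as a luminescence increase (aminoluciferin substrate) after 16 h compound exposure of human hepatocarcinoma HepG2 cells. AC50 values are Hill fits, scaled between DMSO baseline and 100 uM tamoxifen stimulation.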

[3] = Cellular Toxicity (caspase-3) Jurkat (AID 655);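 note: cells exposed to compound for 16 h at 37 °C before reading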; note: potency is the fitted concentration of half-maximal effect
Outline: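 qHTS in human Jurkat T-cell leukemia line: 16 hr compound treatment at 37 °C, caspase-3/7 activity measured by Caspase-Glo luminescence. AC50 derived from Hill equation.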

[4] = Cellular Toxicity (caspase-3) HUV-EC-C (AID 656)
Outline: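 Concentration-dependent caspase 3/7 induction was assessed in HUV-EC-C cells exposed for 16 hours. Data scaled between DMSO and tamoxifen (100 uM) controls.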

[5] = Cellular Toxicity (caspase-3) SHSY5Y (AID 657);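 note: cells exposed to compound for 16 hours at 37 °C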
Outline: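 Readout: caspase-cleaved peptide-aminoluciferin substrate driving luciferase light in SH-SY5Y neuroblastoma cells after 16 h treatment. Response normalized to DMSO and 10 uM staurosporine controls.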

[6] = Cellular Toxicity (caspase-3) BJ (AID 658); conditions: Potency: caspase-3 activation; note: potency is the fitted concentration of half-maximal effect
Outline: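 Caspase-Glo 3/7 luminescence, read 1 hr after reagent at room temperature, in normal BJ fibroblasts exposed 16 hours at 37 °C. AC50 values from Hill-equation concentration-response, scaled between DMSO basal and 10 uM staurosporine as 100%.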

[7] = Cellular Toxicity (caspase-3) MRC-5 (AID 659); conditions: Potency: caspase-3 activation; note: potency is the fitted concentration of half-maximal effect
Outline: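 Luminescent Caspase-Glo 3/7 read-out (1 h, room temperature) after a 16 h, 37 °C compound exposure of MRC-5 lung fibroblasts at 1500 cells/well. Concentration-response AC50 from Hill equation; 0% DMSO, 100% 10 uM staurosporine.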

[8] = Cellular Toxicity (caspase-3) Mesangial (AID 660);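 note: combined caspase 3 and 7 activity read by Caspase-Glo luminescence; cells exposed to compound for 16 h before the caspase read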
Outline: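 Caspase 3/7 activation measured by Caspase-Glo 3/7 luminescence (20 min, room temperature) following 16 h exposure of mesangial cells (1000/well); AC50 from Hill-equation fit, normalized to DMSO and 100 uM tamoxifen.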

[9] = Cellular Toxicity (caspase-3) SK-N-SH (AID 661); conditions: SK-N-SH caspase-3 activation, qHTS; caspase-3 activation: at 91.7 µM (top of the series), DMSO as zero, staurosporine as full; note: potency is the fitted concentration of half-maximal effect
Outline: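 Caspase 3/7 activation was read by luminogenic substrate cleavage after 16 hour treatment of SK-N-SH cells. Signal was scaled between DMSO and 10 uM staurosporine, and concentration-response data were fitted with the Hill equation for AC50.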

[10] = Cellular Toxicity (caspase-3) H-4-II-E (AID 663);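 note: cells exposed to compound for 16 hr before readout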
Outline: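 Caspase 3/7 activation measured by luminescent aminoluciferin substrate cleavage after 16 hr compound treatment of H-4-II-E cells in complete medium. Increase normalized between DMSO (basal) and 100 uM tamoxifen (100%); Hill-equation AC50 from concentration-response.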

[11] = Cellular Toxicity (caspase-3) Hek293 (AID 664);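 note: cells exposed to compound for 16 h at 37 °C before readout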
Outline: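 Concentration-response qHTS: caspase 3/7 activation measured by luminescent aminoluciferin substrate cleavage after 16 h compound exposure of Hek 293 cells. AC50 from Hill equation, with DMSO as basal and 100 uM tamoxifen as 100%.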

[12] = Cellular Toxicity (caspase-3) N2a (AID 665);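 note: compound exposure lasted 16 h at 37 °C before readout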
Outline: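 Caspase-3/7 activation measured as luminescence from Caspase-Glo reagent (1 h, room temperature) after 16 h compound exposure of mouse N2a cells. AC50 values from Hill-equation concentration-response, scaled between DMSO and 10 uM staurosporine.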

[13] = Cellular Toxicity (caspase-3) Renal Proximal Tubule (AID 667); conditions: renal proximal tubule cells; at 91.7 µM (top of the series) unless noted;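 note: cells exposed to compound for 16 hours at 37 °C before detection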
Outline: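 Caspase-Glo 3/7 read-out, rat primary kidney proximal tubule cells. Compound exposure 16 h, 37 °C; detection after 1 h at RT. Activity scaled to DMSO and 10 uM staurosporine.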

[14] = target: Cytochrome P450 3A4 (Homo sapiens) (UniProt P08684); experiment: qHTS Assay for Inhibitors and Substrates of Cytochrome P450 3A4 (AID 884); note: nearly all actives have a fitted effect of over 50% in size; note: potency is the fitted concentration of half-maximal effect
Outline: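 Luminescent readout of luciferin produced by CYP3A4 (20 nM) dealkylation of Luciferin-PPXE, 25 uM (its KM). NADPH-driven reaction ran 60 min at RT after 10 min compound preincubation; data scaled to 57 uM ketoconazole as 100% inhibition.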

[15] = target: 3',5'-cyclic-AMP phosphodiesterase 4B (Homo sapiens) (UniProt Q07343); experiment: qHTS Assay for Inhibitors of PDE-IV (AID 607; active = well fitted activation curve with a large enough effect in the main read-out, with a control signal flat, not every such curve was filed as active)
Outline: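 Live HEK293 cells with a modified cyclic nucleotide-gated (CNG) channel report intracellular cAMP via membrane-potential dye fluorescence (ex 535/em 590 nm). Endogenous PDE-IV was targeted. Compounds were tested at up to 22.9 uM final; RO 20-1724 100 uM served as control.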

[16] = target: Guanine nucleotide-binding protein G(i) subunit alpha-1 (Homo sapiens) (UniProt P63096); experiment: qHTS Assay for Inhibitors of RGS12 GoLoco Motif Activity (Green Fluorophore) (AID 879); note: potency is the fitted concentration of half-maximal effect;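 for activity, negative = inhibition: negative values mean loss of peptide binding seen as reduced polarization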
Outline: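 A drop in FITC polarization marked displacement of the FITC-tagged RGS12 GoLoco peptide (10 nM) from Gαi1 (50 nM). Compounds were incubated 10 min at room temperature in Tris pH 7.5 buffer containing 150 mM NaCl, 0.1 mM GDP and 0.05% NP40; unlabeled peptide titration served as control.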

[17] = target: Cytochrome P450 3A4 (Homo sapiens) (UniProt P08684); experiment: qHTS Assay for Activators of Cytochrome P450 3A4 (AID 885); note: nearly all actives have a fitted effect of over 65% in size
Outline: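 Using 20nM recombinant human CYP3A4 in potassium phosphate (200mM), substrate Luciferin-PPXE at 25uM, luminescent luciferin detection followed a 60-min RT NADPH reaction; data scaled to 57 uM ketoconazole.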

[18] = target: Cytochrome P450 2D6 (Homo sapiens) (UniProt P10635); experiment: qHTS Assay for Inhibitors and Substrates of Cytochrome P450 2D6 (AID 891); note: nearly all actives have a fitted effect of over 60% in size; note: potency is the fitted concentration of half-maximal effect;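 for activity change, negative = inhibition: luciferin methyl ether substrate demethylated by CYP2D6 with NADPH regeneration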
Outline: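 Luminescent read-out of luciferin formed by 5 nM human CYP2D6 demethylating 30 uM Luciferin-ME EGE (Km level) over 60 min at room temperature after NADPH regeneration addition. Data normalized to full inhibition by 1.43 uM quinidine.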

[19] = target: Cytochrome P450 2C19 (Homo sapiens) (UniProt P33261); experiment: qHTS Assay for Inhibitors and Substrates of Cytochrome P450 2C19 (AID 899); note: nearly all actives have a fitted effect of over 60% in size; note: potency is the fitted concentration of half-maximal effect
Outline: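 5nM enzyme + 10uM Luciferin-H EGE (=KM), 50mM KPO4; cpd pin-transferred, 10 min 37C; NADPH regen, 60 min 37C; stopped w/ luciferin detection reagent, 20 min; luminescence. Normalized to 57uM ketoconazole (AC100).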

[20] = target: Cytochrome P450 2C9 (Homo sapiens) (UniProt P11712); experiment: qHTS Assay for Inhibitors and Substrates of Cytochrome P450 2C9 (AID 883); note: nearly all actives have a fitted effect of over 60% in size; note: potency is the fitted concentration of half-maximal effect
Outline: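 Inhibition of CYP2C9 is scored as loss of luminescence, with 57uM sulphaphenazole defining 100% inhibition. Substrate Luciferin-H is used at 100uM, equal to its KM; enzyme at 10nM in 25mM KPO4, 60 min at 37C with NADPH regeneration.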

Sequence of Cytochrome P450 2C19 (Homo sapiens) (P33261 whole entry, looked up): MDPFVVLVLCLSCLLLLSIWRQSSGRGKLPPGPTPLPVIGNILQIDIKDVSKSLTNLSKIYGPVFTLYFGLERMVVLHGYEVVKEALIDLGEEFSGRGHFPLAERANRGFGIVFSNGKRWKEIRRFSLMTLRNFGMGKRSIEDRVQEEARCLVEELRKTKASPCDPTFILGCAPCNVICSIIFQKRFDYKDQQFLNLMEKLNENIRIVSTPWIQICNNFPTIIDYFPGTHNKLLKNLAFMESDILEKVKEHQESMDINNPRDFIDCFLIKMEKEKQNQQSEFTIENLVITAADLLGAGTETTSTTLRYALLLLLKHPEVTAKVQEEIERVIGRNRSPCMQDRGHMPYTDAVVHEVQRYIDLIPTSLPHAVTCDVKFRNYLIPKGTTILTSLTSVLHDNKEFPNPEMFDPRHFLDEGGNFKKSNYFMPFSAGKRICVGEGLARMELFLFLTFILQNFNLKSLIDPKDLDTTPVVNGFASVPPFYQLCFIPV
Sequence of 3',5'-cyclic-AMP phosphodiesterase 4B (Homo sapiens) (Q07343 whole entry, looked up): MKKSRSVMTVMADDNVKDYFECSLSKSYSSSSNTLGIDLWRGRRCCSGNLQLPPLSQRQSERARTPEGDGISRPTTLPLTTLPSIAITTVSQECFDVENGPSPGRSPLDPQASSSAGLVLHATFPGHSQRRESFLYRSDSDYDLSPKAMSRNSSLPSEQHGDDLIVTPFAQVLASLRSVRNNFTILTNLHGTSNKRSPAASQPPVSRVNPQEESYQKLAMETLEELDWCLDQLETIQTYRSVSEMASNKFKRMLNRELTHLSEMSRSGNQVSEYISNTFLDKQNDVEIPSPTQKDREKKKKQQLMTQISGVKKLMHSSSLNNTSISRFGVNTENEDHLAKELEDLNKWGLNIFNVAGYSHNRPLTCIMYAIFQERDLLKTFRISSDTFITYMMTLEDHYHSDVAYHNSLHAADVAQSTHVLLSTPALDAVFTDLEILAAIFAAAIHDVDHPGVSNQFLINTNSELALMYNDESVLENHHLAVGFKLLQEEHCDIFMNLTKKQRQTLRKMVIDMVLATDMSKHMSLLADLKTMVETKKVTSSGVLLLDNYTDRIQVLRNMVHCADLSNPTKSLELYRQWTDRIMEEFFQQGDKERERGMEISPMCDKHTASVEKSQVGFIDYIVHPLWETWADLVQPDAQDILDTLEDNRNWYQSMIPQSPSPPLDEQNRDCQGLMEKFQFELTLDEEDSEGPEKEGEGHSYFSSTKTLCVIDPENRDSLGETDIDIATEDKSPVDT
Sequence of Cytochrome P450 2D6 (Homo sapiens) (P10635 whole entry, looked up): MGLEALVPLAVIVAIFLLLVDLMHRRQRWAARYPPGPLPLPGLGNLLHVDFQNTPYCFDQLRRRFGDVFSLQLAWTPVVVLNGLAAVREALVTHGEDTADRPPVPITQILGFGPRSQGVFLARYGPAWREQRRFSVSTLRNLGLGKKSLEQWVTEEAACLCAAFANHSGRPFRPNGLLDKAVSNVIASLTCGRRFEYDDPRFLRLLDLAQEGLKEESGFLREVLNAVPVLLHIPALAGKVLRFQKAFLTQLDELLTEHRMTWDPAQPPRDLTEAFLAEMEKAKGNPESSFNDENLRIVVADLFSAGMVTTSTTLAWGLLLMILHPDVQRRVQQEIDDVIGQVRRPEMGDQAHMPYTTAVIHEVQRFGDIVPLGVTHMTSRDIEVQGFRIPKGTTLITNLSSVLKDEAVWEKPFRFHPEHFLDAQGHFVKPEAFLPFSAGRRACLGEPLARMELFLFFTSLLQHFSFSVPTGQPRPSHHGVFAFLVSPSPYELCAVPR
Sequence of Cytochrome P450 3A4 (Homo sapiens) (P08684 whole entry, looked up): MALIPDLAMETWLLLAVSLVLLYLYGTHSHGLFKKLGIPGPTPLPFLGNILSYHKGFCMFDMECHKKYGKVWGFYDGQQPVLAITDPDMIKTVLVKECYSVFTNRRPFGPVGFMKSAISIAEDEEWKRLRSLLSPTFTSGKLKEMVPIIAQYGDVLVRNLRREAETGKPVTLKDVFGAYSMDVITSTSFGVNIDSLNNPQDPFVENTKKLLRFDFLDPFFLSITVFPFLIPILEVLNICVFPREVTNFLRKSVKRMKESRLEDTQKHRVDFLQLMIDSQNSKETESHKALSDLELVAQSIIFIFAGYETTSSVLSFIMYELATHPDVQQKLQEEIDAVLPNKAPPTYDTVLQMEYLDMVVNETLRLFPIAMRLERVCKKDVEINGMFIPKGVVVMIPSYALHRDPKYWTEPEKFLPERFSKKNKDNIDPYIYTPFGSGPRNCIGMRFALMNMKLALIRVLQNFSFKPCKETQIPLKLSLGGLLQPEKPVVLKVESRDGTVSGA
Sequence of Cytochrome P450 2C9 (Homo sapiens) (P11712 whole entry, looked up): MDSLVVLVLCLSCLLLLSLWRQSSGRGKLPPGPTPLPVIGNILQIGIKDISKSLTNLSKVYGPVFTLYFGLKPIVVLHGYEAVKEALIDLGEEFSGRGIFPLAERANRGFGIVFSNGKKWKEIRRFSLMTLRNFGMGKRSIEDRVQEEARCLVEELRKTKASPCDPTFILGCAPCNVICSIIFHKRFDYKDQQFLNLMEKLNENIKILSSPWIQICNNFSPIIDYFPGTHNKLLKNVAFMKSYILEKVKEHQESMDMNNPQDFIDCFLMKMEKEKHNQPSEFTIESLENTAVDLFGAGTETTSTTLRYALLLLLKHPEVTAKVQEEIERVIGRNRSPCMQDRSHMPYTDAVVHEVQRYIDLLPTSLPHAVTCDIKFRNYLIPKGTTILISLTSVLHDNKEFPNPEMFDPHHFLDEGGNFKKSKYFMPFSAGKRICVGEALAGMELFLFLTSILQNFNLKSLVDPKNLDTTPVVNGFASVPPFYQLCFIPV
Sequence of Guanine nucleotide-binding protein G(i) subunit alpha-1 (Homo sapiens) (P63096 whole entry, looked up): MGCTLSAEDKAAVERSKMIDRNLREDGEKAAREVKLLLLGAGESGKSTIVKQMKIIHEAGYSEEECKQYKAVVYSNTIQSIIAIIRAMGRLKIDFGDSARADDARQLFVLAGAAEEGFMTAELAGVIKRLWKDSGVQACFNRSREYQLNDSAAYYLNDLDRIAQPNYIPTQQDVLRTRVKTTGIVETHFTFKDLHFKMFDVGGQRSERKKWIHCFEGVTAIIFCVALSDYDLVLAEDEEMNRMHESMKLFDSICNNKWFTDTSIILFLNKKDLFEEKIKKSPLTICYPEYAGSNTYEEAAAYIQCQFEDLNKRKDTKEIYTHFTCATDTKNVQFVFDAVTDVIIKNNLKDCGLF

O=[N+]([O-])c1ccccc1
Potency [1]: inactive
outcome [2]: inactive
Potency [3]: inactive
outcome [4]: inactive
outcome [5]: inactive
Potency [6]: inactive
Potency [7]: inactive
outcome [8]: inactive
Potency [9]: inactive
outcome [10]: inactive
outcome [11]: inactive
outcome [12]: inactive
caspase-3 activation [13]: 0.615%
Potency [14]: inactive

[O]=[Cr](=[O])([OH])[O][Cr](=[O])(=[O])[OH]
Potency [1]: inactive
outcome [2]: inactive
Potency [3]: 31.6 µM (active)
Potency [6]: 15.8 µM (active)
Potency [7]: 20 µM (active) and 25.1 µM (active)
outcome [8]: inactive
Potency [9]: 20 µM (active)
caspase-3 activation [9]: 80.2% (active)
outcome [10]: inactive
outcome [11]: inactive
outcome [12]: inactive
caspase-3 activation [13]: 101% (active)
Potency [14]: inactive

NNC(N)=O
Potency [1]: inactive
Potency [15]: inactive
outcome [2]: inactive
Potency [3]: inactive
outcome [4]: inactive
outcome [5]: inactive
Potency [6]: inactive
Potency [7]: inactive
outcome [8]: inactive
Potency [9]: inactive
outcome [10]: inactive
outcome [11]: inactive
outcome [12]: inactive
caspase-3 activation [13]: 4.27%
Potency [16]: inactive
Potency [14]: inactive

O=C(O)C(Cl)(Cl)Cl
Potency [1]: inactive
outcome [2]: inactive
Potency [3]: inactive
outcome [4]: inactive
outcome [5]: inactive
Potency [6]: inactive
Potency [7]: inactive
outcome [8]: inactive
Potency [9]: inactive
outcome [10]: inactive
outcome [11]: inactive
outcome [12]: inactive
caspase-3 activation [13]: -2.66% and 2.21%
Potency [14]: inactive

CC(C)CCON=O
Potency [1]: inactive
outcome [2]: inactive
Potency [3]: inactive
outcome [4]: inactive
outcome [5]: inactive
Potency [6]: inactive
Potency [7]: inactive
outcome [8]: inactive
Potency [9]: inactive
outcome [10]: inactive
outcome [11]: inactive
outcome [12]: inactive
caspase-3 activation [13]: -0.158%
Potency [14]: inactive

ClC(Cl)(Cl)Cl
Potency [1]: inactive
outcome [2]: inactive
Potency [3]: inactive
outcome [4]: inactive
outcome [5]: inactive
Potency [6]: inactive
Potency [7]: inactive
outcome [8]: inactive
Potency [9]: inactive
outcome [10]: inactive
outcome [11]: inactive
outcome [12]: inactive
caspase-3 activation [13]: 5.92% and -10.1%
Potency [14]: inactive

C[C@H]1CCC[C@H](O)CCCCCc2cc(O)cc(O)c2C(=O)O1
Potency [1]: inactive
outcome [2]: inactive
Potency [3]: inactive
outcome [4]: inactive
outcome [5]: inactive
Potency [6]: inactive
Potency [7]: inactive
outcome [8]: inactive
Potency [9]: inactive
outcome [10]: inactive
outcome [11]: inactive
outcome [12]: inactive
caspase-3 activation [13]: -5.62%
Potency [14]: 3.98 µM (active)
outcome [17]: inactive

CC(C)(C)c1cc(O)ccc1O
Potency [1]: inactive
Potency [15]: inactive
outcome [2]: inactive
Potency [3]: inactive
outcome [4]: inactive
outcome [5]: inactive
Potency [6]: inactive
Potency [7]: inactive
outcome [8]: inactive
Potency [9]: inactive
outcome [10]: inactive
outcome [11]: inactive
outcome [12]: inactive
caspase-3 activation [13]: -12.4% and -3.67%
Potency [14]: inactive
activity change, negative = inhibition [18]: 11.9% [at 11.4 µM]
activity, negative = inhibition [19]: -31.1% [at 11.4 µM]

NCCc1c[nH]c2ccc(C(N)=O)cc12
Potency [15]: inactive
Potency [16]: inactive

c1ccc2c(c1)[I+]c1ccccc1-2
Potency [15]: inactive
Potency [16]: inactive
Potency [14]: 3.16 µM (active)
outcome [17]: inactive
Potency [18]: 3.98 µM (active) and 794 nM (active)
Potency [19]: 501 nM (active) and 63.1 nM (active)

C[N+](C)(C)CC#CCOC(=O)Nc1cccc(Cl)c1
Potency [15]: inactive
Potency [16]: inactive

Clc1ccc(N2C[C@H]3CC[C@@H](C2)N3)nn1
Potency [15]: inactive
Potency [16]: inactive

CCCn1c(C)c(C(=O)c2ccc3ccccc3c2)c2ccccc21
Potency [15]: inactive
Potency [16]: inactive
Potency [14]: inactive
Potency [19]: 7.94 µM (active)

O=c1c2ccccc2[se]n1-c1ccccc1
Potency [15]: inactive
Potency [16]: 12.6 µM (active)
Potency [20]: 1 µM (active) and 79.4 nM (active)
Potency [14]: 3.98 µM (active) and 25.1 µM (active)
outcome [17]: inactive
Potency [18]: 10 µM (active) and 1 µM (active)
Potency [19]: 1.58 µM (active) and 126 nM (active)

CCCN(CCC)C1Cc2cc(OC)c(OC)cc2C1
Potency [15]: inactive
Potency [16]: inactive
Potency [20]: inactive

CC(C)NP(=O)(NC(C)C)OP(=O)(NC(C)C)NC(C)C
Potency [15]: inactive
Potency [16]: inactive

CC(=O)NBr
Potency [15]: inactive
Potency [16]: inactive

O=S1(=O)N(CCN2CC=C(c3c[nH]c4cc(F)ccc34)CC2)c2cccc3c2N1CCC3
Potency [15]: inactive
Potency [16]: inactive
Potency [14]: 5.01 µM (active)
outcome [17]: inactive
Potency [18]: 199 nM (active)
Potency [19]: 6.31 µM (active)

COc1ccc2[nH]cc(CCN)c2c1
Potency [15]: inactive
Potency [16]: inactive
Potency [14]: inactive

CCS(=O)(=O)Nc1cccc(C(=C2CCCCC2)c2cnc[nH]2)c1
Potency [15]: inactive
Potency [16]: inactive
Potency [20]: 631 nM (active)
Potency [14]: 0.316 µM (active)
outcome [17]: inactive
Potency [18]: 7940 nM (active)
Potency [19]: 0.0079 µM (active)
